From PubChem
Mito fusion act: blocks mitochondrial division or promotes mitochondrial fusion; S. cerevisiae fusion-defective mutant growth rescue, CellTiterGlo 48 h; Potency, µM (doses to about 46.1 µM), inactives show at the highest dose growth rescue (activation), hits mostly activators; 320,000 tested, 0.23% active; AID 485298; note: % of control where 0% means no effect; nearly all actives have a fitted effect of over 45% in size
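Growth-rescue viability read-out: after 48 h at the non-permissive 37C in glycerol/ethanol YPEG, yeast mitochondrial fusion mutants are measured by CellTiterGlo luminescence; compounds (23 nl pinned per well) restoring growth score as division inhibitors or fusion activators.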
GLS inhibitor: blocks human kidney-isoform glutaminase activity; GLS enzymatic activity, qHTS titration; Potency, µM (top dose mostly 45.5 µM), for the others: top-dose activity change, negative = inhibition, actives largely listed as inhibitors; 410,000 tested, 0.21% active; AID 624170; note: % is set by controls: 0 for no effect and ±100 for the full control effect
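Enzyme dispensed in phosphate buffer (45 mM, pH 8.2, 0.02% Tween-20), compounds pinned in, then 1 mM L-glutamine solution and the glutamate oxidase–HRP–Amplex Red mix added; fluorescence read immediately and again after 30 min at room temperature.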
VDR inh: inhibitors of human vitamin D receptor; P11473; VDR-SRC2-3 peptide fluorescence polarization, 2 h; Potency, µM, inactives show max response, negative = inhibition, actives largely listed as inhibitors; 400,000 tested, 0.93% active; note: % is set by controls: 0 for no effect and ±100 for the full control effect
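Inhibition of the VDR/SRC2-3 peptide interaction is quantified by fluorescence polarization. Compounds (23 nl, pintool) incubate with the reagents for 2 hours at ambient room temperature.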
GCN5L2 inh: GCN5L2 (KAT2A) acetyltransferase inhibition; Q92830; GCN5L2 HAT assay, ThioGlo1 CoA-SH fluorescence; Potency, µM (titrated, usually from 58.9 µM), for the others: at the highest dose activity change, negative = inhibition, actives largely listed as inhibitors; 390,000 tested, 0.21% active; AID 504327; note: % is set by controls: 0 for no effect and ±100 for the full control effect
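Titration-based screen in which CoA formation is detected via maleimide probe ThioGlo1 (50uM) turning fluorescent on thiol reaction; substrates H3(1-25) 75uM and acetyl-CoA 70uM, GCN5L2 20nM, 20 min incubation at room temperature.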
PLK1 PBD inh: blocks phosphopeptide binding to human PLK1 polo-box domain. AID 720504. Potency, µM, for the others: max response, negative = inhibition, actives largely listed as inhibitors. Plk1 PBD binding of FITC phosphopeptide, fluorescence polarization. 360,000 tested, 2.8% active; note: series mostly up to about 57 µM; % is set by controls: 0 for no effect and ±100 for the full control effect; nearly all actives have a fitted effect of over 65% in size
PKM2 act: activators of human pyruvate kinase M2; purified PKM2, Kinase-Glo ATP luminescence, activation; response scale: 0% is enzyme alone, no compound; Potency, µM (doses to about 57.5 µM), for the others: top-dose activation, usual class: activators; 260,000 tested, 0.34% active; AID 1631; note: % is set by controls: 0 for no effect and ±100 for the full control effect; nearly all actives have a fitted effect of over 55% in size
Target sequence (P14618 whole entry, looked up): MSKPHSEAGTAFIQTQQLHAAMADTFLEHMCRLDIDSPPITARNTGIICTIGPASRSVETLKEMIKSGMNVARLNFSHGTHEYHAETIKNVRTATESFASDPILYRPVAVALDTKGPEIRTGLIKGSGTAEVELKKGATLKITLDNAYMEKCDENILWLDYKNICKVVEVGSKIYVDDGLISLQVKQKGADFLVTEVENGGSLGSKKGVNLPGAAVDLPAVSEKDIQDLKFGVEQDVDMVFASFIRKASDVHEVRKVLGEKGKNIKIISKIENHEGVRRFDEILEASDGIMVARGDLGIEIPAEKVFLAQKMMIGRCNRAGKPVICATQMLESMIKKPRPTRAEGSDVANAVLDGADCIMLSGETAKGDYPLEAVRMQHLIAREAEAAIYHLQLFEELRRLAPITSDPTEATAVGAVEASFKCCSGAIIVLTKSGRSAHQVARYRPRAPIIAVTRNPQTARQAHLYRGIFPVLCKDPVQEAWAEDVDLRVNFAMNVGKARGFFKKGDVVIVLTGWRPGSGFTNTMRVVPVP
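Kinase-Glo luminescence reports ATP generated from ADP (0.1 mM) and PEP (0.5 mM) by purified hPK-M2 after 1 h at room temperature, pH 7.2 imidazole buffer; intermediate enzyme activity allows detecting inhibitors and activators.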
Starred values were filed as active, the others as inactive; ? = inconclusive; . = not tested or not shown; [ ] = another dose, or the depositor's remark. Most compounds without a hit are left out; they make up all but 3.4% or so of the library. Calls come from the whole dose curve; as a rule, active = well fitted curve in the direction sought with a large enough effect; inconclusive = small, poorly fitted or top-dose-only effect, or another doubt; inactive = no such curve, though single readings can be large; an effect the other way counts as inactive or inconclusive. Potency is the fitted concentration of half-maximal effect.

SMILES	Mito fusion act	GLS inhibitor	VDR inh	GCN5L2 inh	PLK1 PBD inh	PKM2 act
Cn1c2nc3ccccc3c-2nc2ccccc21	.	-8%	.	.	-7%	.
C=CCn1c(SCc2ccc(C(=O)O)cc2)nc2sc(C)c(C)c2c1=O	30%	-3%	?	-4%	?	3%
COC(=O)C(NC(=O)c1ccccc1)=C(C)C	-2%	?	-9%	-6%	3.4µM*	3%
O=S(=O)(c1ccc(N2CCC(c3ccc(Cl)cc3)=N2)cc1)N(CCO)CCO	-10%	-4%	3%	-21%	30µM*	-6%
O=C(c1cc(-c2ccncc2)nc2ccccc12)N1CCN(c2ccccc2O)CC1	2%	6%	7%	?	-9%	5%
O=C(CSc1ncc(-c2ccc(Cl)cc2)[nH]1)Nc1ccccc1F	.	13%	-24%	-17%	.	.
CCN(CC)CCOC(=O)c1ccc(N/C=C(/C#N)c2nc(-c3cc4ccccc4oc3=O)cs2)cc1	8.9µM*	5%	23%	-3%	3%	.
O=C1c2ccccc2C(=O)N1CCSc1nncs1	2%	-4%	19%	-8%	-3%	1%
COC(=O)c1cc2c(C)nn(C)c2s1	5.6µM*	4%	4%	-4%	0%	-2%
O.O=C([O-])CC([S-])C(=O)[O-].[Au+].[Na+].[Na+] (stereo not drawn)	.	2%	.	.	.	.
CCOC(=O)C(=CNNc1cccc(Cl)c1)C(=O)OCC	-2%	?	?	-9%	9.5µM*	11%
CCCCN(C)c1c(C)nc2ccc(C(=O)Nc3ccc(OC)c(OC)c3)cn12	.	24%	.	.	-11%	.
COc1ccc(N2CCC(CNC(=S)Nc3c(C)cc(C)cc3C)C2)cc1 (stereo not drawn)	16%	9%	-8%	-24%	12µM*	1%
Cc1cc(C=O)c(C)n1-c1cccc(C(=O)O)c1	0%	-14%	-19%	3%	-24%	1%
Nc1nc(Sc2ccc(C(F)(F)F)cc2[N+](=O)[O-])n[nH]1	2%	3%	14%	-4%	-6%	-2%
O=C(CSc1nc2ccccc2s1)NCc1cc([N+](=O)[O-])ccc1O	10%	13%	?	-10%	19µM*	.
O=C(O)COc1ccc(CCNS(=O)(=O)c2ccccc2)s1	.	-17%	?	-9%	.	.
CN(NC1CC(=O)N(c2ccccc2)C1=O)c1ccccc1 (stereo not drawn)	5%	-5%	13%	-4%	-14%	10%
COc1cc(-c2nc(CN3CCCN(C(=O)c4ccco4)CC3)c(C)o2)ccc1F	-7%	-1%	-12%	-1%	30µM*	5%
Cc1cc(C)n2cc(CSc3nnnn3-c3ccccc3C)nc2n1	-6%	3%	?	-1%	0%	14µM*
CN(Cc1ccccc1)c1nc(-c2cccc([N+](=O)[O-])c2)nc2ccccc12	15%	?	?	35%	27µM*	3%
O=[N+]([O-])c1ccc(NN=C(Oc2ccccc2)c2ccc([N+](=O)[O-])cc2)cc1	.	2%	.	.	3%	.
CCc1ccc(CNC(=O)c2nn(C)c3c2CS(=O)(=O)c2ccccc2-3)cc1	10%	4%	1%	-8%	-12%	1%[0.46 µM]
Cn1c(N)c(C(=O)COC(=O)C2(c3ccc(Cl)cc3)CCCC2)c(=O)n(C)c1=O	-3%	?	-23%	-5%	3µM*	-6%
Cc1ccc(CNCc2ccc3c(c2)n(C)c(=O)n3C)cc1	.	-2%	7%	5%	.	.
CCOC(=O)c1c(C)[nH]c(C(=O)CSc2ccccc2)c1C	7%	-8%	14%	-2%	-8%	-4%
CCOc1ccccc1Nc1nc2ccccc2c2nncn12	.	0%	-20%	-3%	.	.
Cc1cc(Cl)c2oc(C(=O)N(C)C3CCOC3)c(C)c2c1 (stereo not drawn)	18%	?	?	-2%	3.4µM*	-10%[0.46 µM]
COCCOC(=O)c1c(C)n(C)c2ccc(OC(=O)N3CCOCC3)cc12	-4%	-8%	4%	0%	-5%	-17%
CC(CCc1ccccc1)NC(=O)Cn1ncc2c3ccccc3n(Cc3ccccc3F)c2c1=O (stereo not drawn)	.	0%	11%	-7%	.	.
